Measurements: PubChem BioAssay (Tox21)
The source made the active and inactive calls. Calls come from the whole dose curve; as a rule, active = well fitted curve in the direction sought with a large enough effect in the repeat runs; inconclusive = weak or mixed curves; inactive = flat fitted curve, though single readings scatter.

Assay: qHTS assay to test for compound auto fluorescence at 535 nm (green) in HepG2 cells (AID 720675)
Conditions: green autofluorescence 485/535 nm, 1 h; series mostly up to 46 µM; fluorescence, % of fluorescein control: at the top concentration
Source text: National Center for Advancing Translational Sciences [NCATS]
NIH Chemical Genomics Center [NCGC]
U.S. Environmental Protection Agency [EPA]
National Institutes of Environmental Health Sciences [NIEHS]
National Toxicology Program [NTP]
U.S. Food and Drug Administration [FDA]
Compound auto fluorescence often interferes with screening of the compound library against various biological targets and signaling pathways. Some of these compounds may have fluorophoric properties. Such properties may interfere with the assay outputs resulting in false positives and/or negatives. To decrease such complications and ensure the compound activities are relevant in terms of biological response, the Tox21 10K compound library was screened for auto fluorescence.
From the fluorophores used as reporter signals in our screening assays, the auto fluorescence equivalencies of compounds against three fluorophores have been evaluated: Triamterene, Fluorescein and Rose Bengal sodium for blue, green and red fluorescence, respectively. The fluorescence intensities were measured using Excitation/Emission wavelengths at 405/460nm, 485/535nm and 540/590nm for blue, green and red labels, respectively. This assay includes the green fluorescence data.
Tox21 Assay Protocol Summary:
2,000 HepG2 cells in 5 uL of culture medium (MEM containing 10% FBS) per well were dispensed into black wall/clear bottom 1536-well plates using a Multidrop Combi Dispenser (ThermoFisher Scientific, Waltham, MA). The assay plates were incubated overnight at 37 C to allow cell attachment to the well bottom, followed by the transfer of 23 nL compound or DMSO vehicle by a pintool work station (Kalypsys , San Diego, CA). After the assay plates were incubated for 1 hr at 37 C and 5% CO2, fluorescence intensities in the assay plates were measured by an Envision (PerkinElmer, Shelton, CT) plate reader using three labels for measuring blue, green and red fluorescence at […] 460, 535 and 590 nm respectively.
% is set by controls: 0 for no effect and ±100 for the full control effect.

| Compound | fluorescence, % of fluorescein control | Potency |
| --- | --- | --- |
| Cc1ccc(N(SC(F)(Cl)Cl)S(=O)(=O)N(C)C)cc1 | -0.134% [at 91.3 µM] (inactive) | – |
| C[C@]12CC[C@H](O)C[C@H]1CC[C@@H]1[C@@H]2CC[C@]2(C)[C@@H](c3ccc(=O)oc3)C[C@H]3O[C@]132 | 0.0186% (inactive) | – |
| O=C(O)/C=C\C(=O)O | – | inactive |
| CCCCCc1cc(O)c2c(c1)OC(C)(C)c1ccc(C)cc1-2 | 0.0006% (inactive) | – |
| O=c1c2ccccc2[se]n1-c1ccccc1 | 0.0136% (inactive) | – |
| C[C@]12N[C@H](Cc3ccccc31)c1ccccc12 | – | inactive |
| COC(=O)[C@H]1[C@@H](OC(=O)c2ccccc2)C[C@@H]2CC[C@H]1N2C | -0.0268% [at 91.3 µM] (inactive) | – |
| C=CC[C@]1(O)CC[C@H]2[C@@H]3CCC4=CCCC[C@@H]4[C@H]3CC[C@@]21C | 0.0157% (inactive) | – |
| CC1(C)[C@H](C=C(Cl)Cl)[C@H]1C(=O)OCc1c(F)c(F)cc(F)c1F | -0.158% (inactive) | – |
| Cc1ccc(O)cc1C | – | inactive |
| C/C(=C\c1csc(C)n1)[C@@H]1C[C@@H]2O[C@]2(C)CCC[C@H](C)[C@H](O)[C@@H](C)C(=O)C(C)(C)[C@@H](O)CC(=O)O1 | 0.101% (inactive) | – |
| O=c1[nH]cc(N(CCCl)CCCl)c(=O)[nH]1 | 0.149% (inactive) | – |
| C[N+]1(C)CCCCC1COC(=O)C(O)(c1ccccc1)c1ccccc1 (stereo not given) | -0.0133% (inactive) | – |
| C[C@]12CC[C@@H]3c4ccc(OC(=O)N(CCCl)CCCl)cc4CC[C@H]3[C@@H]1CC[C@@H]2OP(=O)(O)O | – | inactive |
| CCNC(C)Cc1cccc(C(F)(F)F)c1 (stereo not given) | -0.0437% (inactive) | – |
| CC(C)C[C@H]1C(=O)N2CCC[C@H]2[C@]2(O)O[C@](NC(=O)[C@@H]3C[C@@H]4c5cccc6[nH]cc(c56)C[C@H]4N(C)C3)(C(C)C)C(=O)N12 | 0.467% (inactive) | – |
| CN[C@@]1(c2ccccc2Cl)CCCCC1=O | 0.0255% (inactive) | – |
| CCN(CC)C(=O)N[C@H]1C[C@@H]2c3cccc4[nH]cc(c34)C[C@H]2N(C)C1 | 1.41% (inactive) | – |
| OCC(c1ccc(Cl)cc1)c1ccc(Cl)cc1 | 0.227% [at 91.3 µM] (inactive) | – |
| CC[N+](C)(CC)CCOC(=O)C(O)(c1ccccc1)c1ccccc1 | -0.151% (inactive) | – |

| Compound | fluorescence, % of fluorescein control | Potency |
| --- | --- | --- |
| O=C1CN(O)C(c2ccccc2)=c2cc(Cl)ccc2=N1 | -0.125% (inactive) | – |
| C[C@H]1CC[C@]2(NC1)O[C@H]1C[C@H]3[C@@H]4CC[C@H]5C[C@@H](O)CC[C@]5(C)[C@H]4CC[C@]3(C)[C@H]1[C@@H]2C | -0.0513% (inactive) | – |
| CC(C)C[C@H](CN)CC(=O)O | -0.114% (inactive) | – |
| O=C1CCCCC1CN1CCCCC1 (stereo not given) | 0.0081% (inactive) | – |
| CN[C@]1(c2ccccc2Cl)CCCCC1=O | -0.145% (inactive) | – |
| NCC[C@H](O)C(=O)N[C@@H]1C[C@H](N)[C@@H](O[C@H]2O[C@H](CN)[C@@H](O)[C@H](O)[C@H]2N)[C@H](O[C@@H]2O[C@H](CO)[C@@H](O)[C@H]2O)[C@H]1O | 0.0011% [at 18.6 µM] (inactive) | – |
| Cc1ccccc1-n1c(CF)nc2ccc(N)cc2c1=O | -0.102% (inactive) | – |
| Cc1nnc2n1-c1ccc(Cl)cc1C(c1ccccc1)=NC2 | -0.0006% (inactive) | – |
| CCC(C)(S(=O)(=O)CC)S(=O)(=O)CC | 0.0041% (inactive) | – |
| CCCC(C)(COC(N)=O)COC(=O)NC1CC1 (stereo not given) | -0.0468% (inactive) | – |
| O=c1ccc2cc(O[C@@H]3O[C@H](CO)[C@@H](O)[C@H](O)[C@H]3O)c(O)cc2o1 | -0.0341% [at 18.6 µM] (inactive) | – |
| Cc1cc(C(C)(C)c2ccc(O)c(C)c2)ccc1O | 0.0334% [at 91.3 µM] (inactive) | – |
| CNC(C)C(O)c1ccc(O)cc1 (stereo not given) | – | inactive |
| CC(N)Cc1ccc2c(c1)OCO2 (stereo not given) | -0.0159% (inactive) | – |
| COc1cc(C[C@H](C)N)c(OC)cc1C | 0.0008% [at 95.7 µM] (inactive) | – |
| CC1COC(Cn2cncn2)(c2ccc(Oc3ccc(Cl)cc3)cc2Cl)O1 (stereo not given) | -0.0294% [at 91.3 µM] (inactive) | – |
| CN1CSC(=S)N(C)C1 | – | inactive |
| C[C@@H]1[C@@H]2Cc3ccc(O)cc3[C@@]1(C)CCN2CCc1ccccc1 | 0.057% [at 91.3 µM] (inactive) | – |
| CNc1ccc(C(=O)CC(O)CCC(C)C2OC(=O)CC(O)CC(=O)CC(O)CC(O)CC(O)CC(O)CC3(O)CC(O)C(C(=O)OC)C(CC(O[C@@H]4O[C@H](C)[C@@H](O)[C@H](N)[C@@H]4O)/C=C/C=C/C=C/C=C/C=C/C=C/C=C/C2C)O3)cc1 (stereo not given in full) | 0.0547% (inactive) | – |
| CCCCNC(C)(C)[P+](=O)O | 0.0965% (inactive) | – |
